Common to all, as to assay: NCI-60 one-dose screen, 48 h (100 = growth as untreated, 0 = no growth, -100 = all killed)
Holding throughout (details): 10 µM unless noted

Test [1] has as its system SR leukemia.
Test [2] concerns RPMI-8226 leukemia.
Test [3] relates to OVCAR-8 ovarian.
Test [4] deals with OVCAR-5 ovarian.
Test [5] concerns OVCAR-4 ovarian.
The test system of test [6] is SK-OV-3 ovarian.
Test [7] relates to IGROV1 ovarian.
Test [8] relates to OVCAR-3 ovarian.
In test [9] the test system is HS 578T breast.
In test [10] the test system is NCI/ADR-RES ovarian.
Test [11] has as its system T-47D breast.
Test [12] relates to BT-549 breast.
In test [13] the test system is MDA-MB-435 melanoma.
The subject of test [14] is SW-620 colon.
In test [15] the test system is HCT-116 colon.
The subject of test [16] is HCC-2998 colon.
The test system of test [17] is KM12 colon.
Test [18] concerns MDA-MB-468 breast.
Test [19] deals with MCF7 breast.

Compounds without any hit were thinned out: in the full panel of roughly 83,000, 20% have a hit.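 How to read the values: 0–100, growth inhibition (40 = 60% inhibited); 0, no net growth; -100 to 0, cell death (-40 = 40% of starting cells died; -100 = all dead).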 A number with no mark means an inactive call. Calls of active or inactive are those of the source. The calls were made as follows: active = growth percent below 10; inactive = the rest.

On to `Cc1sc2c(c1C)C(c1ccc(Cl)cc1)=N[C@@H](CC(=O)NCCCCCNC(=O)COc1ccc(C3CCC(=O)NC3=O)cc1)c1nnc(C)n1-2` (stereo partly drawn), for which the growth was 37.5% in [1]; -3.88% (active) in test [2]; 16.2% in test [3]; 27.8% in [4]; 22.8% in test [5]; -16.9% (active) in test [6]. Moreover, the growth in test [7] was 21.8%; in test [8] it was 44.7%; in test [9] it was 25%; in [10] it was 97.3%; in test [11], -10.6% (active); in [12], -0.134% (active). Also, the growth was 20.3% in test [13]; 23.1% in test [14]; 20% in test [15]; -10.8% (active) in [16]; 13.9% in [17]; -20.8% (active) in test [18].

For `COc1cc2c(c(OC)c1OC)C(=O)CC(c1cccc(NC(=O)[C@@H](N)CC(C)C)c1)O2` (stereo partly drawn), the growth in [1] was 66.9%; in test [2], 108%; in test [3], 94.9%; in test [4], 112%; in test [5] it was 102%; in test [6] it was 109%. The growth was 107% in test [7]; 97.9% in [8]; 99.8% in [10]; 86% in [11]; 94.3% in [12]; 91.2% in test [13]. In addition, the growth in [14] is 107%; in test [19], 86.8%; in [15], 101%; in [16], 117%; in [17], 97.2%; in test [18], 89.3%.

On to `O=C(c1ccccc1)C(c1c[nH]c2ccccc12)c1c[nH]c2ccccc12`, for which the growth in test [1] is 7.54% (active); in test [2] it was 20.6%; in test [3], 64.4%; in test [4] it was 76.6%; in test [5], 51.5%; in test [6], 94.2%. The growth in test [7] was 56%; in test [8], 57.9%; in [9], 61%; in test [11] it was 58%; in test [12], 14%; in [13] it was 36.8%. For the same compound, the growth in test [14] is 4.95% (active); in [19], 16.4%; in [15], 20.2%; in test [16], 83.8%; in test [17], 51.3%; in test [18], 57.8%.

As for `CCOC(=O)c1ccc(Nc2nc(NN)nc(-c3ccc(F)cc3)c2C#N)cc1`, the growth was 72.4% in test [1]; 103% in [2]; 112% in test [3]; 99.5% in test [4]; 98.3% in [5]; 116% in test [6]. Besides, the growth is 109% in [7]; 103% in test [8]; 100% in test [9]; 94.7% in test [11]; 111% in test [12]; 111% in [13]. For the same compound, the growth in test [14] is 111%; in test [15] it was 102%; in test [16] it was 105%; in test [17], 109%; in [18], 119%.

With `Cn1cc(-c2cc3nc(-c4c[nH]c5ccc(Cl)cc45)cc(N)n3n2)c2ccccc21`, the growth is 5.34% (active) in test [1]; -38.7% (active) in [2]; -64.7% (active) in test [3]; -89.2% (active) in test [4]; -67.4% (active) in test [5]; -86.5% (active) in [6]. Further, the growth in test [7] is -53.1% (active); in test [8], -62.7% (active); in [10], -29.7% (active); in test [11] it was -73.9% (active); in [12], -74% (active); in test [13], -84.7% (active). For the same compound, the growth was -39.3% (active) in test [14]; -73.7% (active) in test [19]; -88.3% (active) in test [15]; -78% (active) in test [16]; -70.3% (active) in test [17]; -73.5% (active) in test [18].

With `Cc1cc(=O)oc2cc(OCCOc3ccc(/C=C/C(=O)Nc4ccccc4N)cc3)ccc12`, the growth in [1] is 26.1%; in test [2], 1.06% (active); in [3] it was 38.5%; in test [4] it was 39.2%; in test [5] it was 41.2%; in [6] it was 11.1%. For the same compound, the growth is 38.7% in [7]; 20.3% in [8]; 16.4% in test [10]; 15.3% in [11]; -49.2% (active) in [12]; 42.7% in test [13]. In addition, the growth is 27.4% in [14]; 5.65% (active) in test [19]; 16.1% in test [15]; 37.9% in [16]; 13.7% in test [17].

Take `Cn1cc(NC(=O)c2cc(NC(=O)c3ccc(/C=C/c4ccccc4)cc3)cn2C)cc1C(=O)NCCCN1CCOCC1`: the growth in test [1] is -22.3% (active); in [2], -47.7% (active); in test [3], 15.4%; in [4], 93.9%; in test [5] it was 63%; in test [6], 98.4%. Further, the growth in test [7] was 58.3%; in test [8] it was 24.5%; in test [9] it was 64.6%; in test [11] it was 46.4%; in [12] it was 71.7%; in [14], -34% (active). The growth was -84.8% (active) in [19]; -90.1% (active) in [15]; -80.1% (active) in test [16]; -45.8% (active) in [17]; -61.3% (active) in [18].

Regarding `Clc1cccc(-c2ccc(OCCCN3CCN(c4ccncc4)CC3)cc2)c1`, the growth in [1] was -38.5% (active); in [2], -39.1% (active); in [3], 37.9%; in [4] it was 69.7%; in test [5], 38.2%; in test [6], 30.1%. Also, the growth in [7] is 49.6%; in test [8] it was 0.45% (active); in test [10], 5.66% (active); in test [11], -37.5% (active); in [12] it was 20.4%; in [13], -51.6% (active). In addition, the growth in test [14] is -66.2% (active); in [19], -61.4% (active); in [15] it was -76.7% (active); in test [16], -91.5% (active); in [17], -43.8% (active).

As for `O=C(CN1C(=O)/C(=C/c2ccccc2Cl)SC1=S)N1CCOCC1`, the growth in [1] was 34.3%; in test [2], 58.8%; in [3], 97.1%; in [4] it was 98.3%; in test [5], 78.2%; in [6], 124%. For the same compound, the growth in test [7] is 107%; in [8] it was 77.1%; in [10], 95.5%; in test [11] it was 70.9%; in test [12] it was 119%; in [13], 91.3%. For the same compound, the growth is 38.6% in test [14]; 49.6% in test [19]; 61.1% in test [15]; 124% in test [16]; 101% in [17]; -2.81% (active) in test [18].

Source of the values: PubChem BioAssay (NCI).
